Screening results deposited in PubChem BioAssay by several laboratories.
An excerpt weighted towards active compounds, which were near 3% of everything screened.
Peg3 promoter = Peg3 promoter activity inhibition; HeLa PEG-Prom luciferase reporter, luminescence, overnight; inhibition, % at 20 µM; 360,000 compounds, 1.7% hits; AID 588405;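 active means inhibition of at least 50% at 20 µM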
CF NFkB block = inhibitors of cystic fibrosis induced NF-kB; AID 588850; KKLEB NF-kB-GFP reporter, PAF-induced, GFP fluorescence overnight; 360,000 compounds, 0.86% hits; inhibition, % at 5 µM;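 active means at least 50% inhibition at 5 µM, scaled per plate between neutral and stimulator controls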;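 further: PAF is a Pseudomonas aeruginosa culture filtrate used as stimulus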
HIF-2a inh = blocks HIF-2a reporter activity; 786-0 RCC cells HIF-2a reporter, luciferase luminescence, overnight; inhibition, % at 18.8 µM; 360,000 compounds, 0.72% hits;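 active means inhibition of the luminescence signal of 40% or more relative to plate controls, in a single-dose primary screen at 18.75 µM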
KKLEB tox = counter-screen for CF NF-kB inhibitors: cytotoxicity; KKLEB CF airway cells viability, ATPlite luminescence, overnight; active compounds read low; cells stimulated with P. aeruginosa culture filtrate; activity change (cytotoxicity), % at 5 µM; 360,000 compounds, 0.36% hits; AID 602141;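 active means corrected activity change at or below -50% at 5 µM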
LMP1 NFkB inh = inhibitors of Epstein-Barr LMP1-induced NF-kappaB reporter. LMP1-induced NF-kappaB luciferase reporter cells, luminescence. inhibition, % at 12.5 µM. 350,000 compounds, 0.69% hits; in the data active means inhibition above about 41%
TRPM1 prom inh = MITF TRPM1 promoter inhibition in SK-MEL-5 cells; SK-MEL-5 TRPM1 promoter luciferase, 24 h; inhibition, % at 12.5 µM; 330,000 compounds, 0.83% hits;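 active means mean inhibition across replicates of 60% or more, whatever share of single replicates reaches that level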
Numbers stand for hits; 0 = inactive; - = no result given.

SMILES | Peg3 promoter | CF NFkB block | HIF-2a inh | KKLEB tox | LMP1 NFkB inh | TRPM1 prom inh
c1ccc(-c2csc3ncnc(NCCCN4CCOCC4)c23)cc1 | 0 | 0 | 0 | 0 | 0 | 0
CCCn1cnc2c(SCc3ccccc3Cl)nc(N)nc21 | 0 | 0 | 0 | 0 | 0 | 0
S=C1SCN(Cc2ccccc2)CN1Cc1ccccc1 | 0 | 0 | 0 | 0 | 0 | 0
O=C(CN1CCCCC1)N=Nc1c(O)[nH]c2ccccc12 | 0 | 0 | 0 | 0 | 0 | 0
COc1ccc(S(=O)(=O)N2CCC(NC(=O)C3CCCCC3)CC2)cc1 | 0 | 0 | 0 | 0 | 46 | 0
CC(C)Oc1ccc(C(CCNCc2ccc(O)cc2)c2ccccc2)cc1 (stereo not drawn) | 106 | 0 | 0 | 0 | 0 | 86
Cc1ccc(NC2=C(NC(=O)c3ccccc3)C(=O)c3ccccc3C2=O)cc1Cl | 0 | 0 | 0 | 0 | 0 | 67
C#CCOCCOCCOCCNc1nc(N2CCN(C(=O)CCCCCCCCCCNC(=O)[C@H]([C@@H](C)CC)n3cc(CCCCCN)nn3)CC2)nc(N2CCN(C(=O)CCCCCCCCCCNC(=O)[C@@H]([C@H](C)O)n3cc(C)nn3)CC2)n1 | 98 | 0 | 0 | 0 | 0 | 99
Cc1ccc(S(=O)(=O)NC(Cc2ccccc2)C(=O)NN)cc1 (stereo not drawn) | 0 | 0 | 0 | 0 | 0 | 0
N=c1n(CC(=O)c2ccc([N+](=O)[O-])cc2)c2ccccc2n1Cc1ccccc1Cl | 85 | 0 | 0 | 0 | 0 | 79
CCN(CC)c1ccc(S(=O)(=O)N2CCOCC2)cc1NC(=O)CSc1ccccc1 | 0 | 0 | 0 | 0 | 0 | 0
O=C(Nc1nncs1)C1COc2ccccc2O1 (stereo not drawn) | 0 | 0 | 0 | 0 | 0 | 0
CCN(c1ccccc1)S(=O)(=O)c1ccc(Cl)c(C(=O)NC2CCN(Cc3ccccc3)CC2)c1 | 0 | 0 | 0 | 0 | 0 | 0
C[C@@H]1C[C@H]2[C@@H]3C[C@H](F)C4=CC(=O)C=C[C@]4(C)[C@@]3(Cl)[C@@H](O)C[C@]2(C)[C@H]1C(=O)COC(=O)C(C)(C)C | 0 | 69.0 | 0 | 0 | 0 | 0
O=C(Nc1cc(F)ccc1F)C1CCCN(c2ncnc3c2nc2n3CCCCC2)C1 (stereo not drawn) | 52 | 0 | 0 | 0 | - | 0
O=C(Nc1ccccc1C(=O)Nc1nnc(C(F)(F)F)s1)c1ccccc1Cl | 0 | 56.2 | 0 | -60.7 | 0 | 0
CCN(CC)S(=O)(=O)c1ccc(C(O)=C(C#N)c2nc3ccccc3n2C)cc1 | 0 | 0 | 0 | 0 | 0 | 0
O=C(/C=C/c1ccc([N+](=O)[O-])s1)N1CCN(c2ccccc2)CC1 | 0 | 0 | 0 | 0 | 0 | 0
O=C(Nc1cccc(F)c1)N1CCc2nc(NCc3cccc(Oc4ccccc4)c3)ncc2C1 | 0 | 0 | 0 | 0 | - | -
C[C@@H]1CCCCO[C@H](CN(C)C(=O)Nc2ccc(F)cc2)[C@@H](C)CN([C@H](C)CO)C(=O)c2cc(N(C)C)ccc2O1 | 0 | 0 | 0 | 0 | 0 | -
C=CCN(c1ccc(C(=O)Nc2ccc3c(c2)OCO3)cc1)S(C)(=O)=O | 0 | 0 | 0 | 0 | 0 | 0
CC1(C(=O)Nc2ccc(Cl)c(Cl)c2)CCN1C(=O)Cc1cccc2ccccc12 (stereo not drawn) | 0 | 0 | 0 | 0 | - | -
CC(C)c1ccc(CNc2nc(NCC3CC3)nc3ccsc23)cc1 | 54 | 0 | 0 | 0 | - | -
CCOc1cc(OCC)cc(C(=O)NCCN2CCC(n3c(=O)[nH]c4ccccc43)CC2)c1 | - | - | 0 | - | - | -
COc1ccc(CC(=O)Nc2ccccc2C(F)(F)F)cc1S(=O)(=O)N1CCOCC1 | 0 | 0 | 0 | 0 | 0 | -
SMILES | Peg3 promoter | CF NFkB block | HIF-2a inh | KKLEB tox | LMP1 NFkB inh | TRPM1 prom inh
CCN(CC)CCOc1ccc(/C(=C(\Cl)c2ccccc2)c2ccccc2)cc1 | 81.1 | 0 | 0 | 0 | 0 | 0
CCN(CC)c1ccc(S(=O)(=O)N2CCOCC2)cc1NC(=O)c1cc(=O)c2ccccc2o1 | 61.7 | 0 | 0 | 0 | 0 | 0
Cc1cnc(CN2CCc3c([nH]c4ccccc34)C2C2CCCCC2)[nH]1 (stereo not drawn) | 0 | 0 | 0 | 0 | 0 | 0
O=C(Nc1ccccc1)c1ccc(F)c(S(=O)(=O)N2CCOCC2)c1 | 0 | 0 | 0 | 0 | 0 | 0
CCN(CC)c1ccc(/C=N/NC(=O)CNC(=O)C2COc3ccccc3O2)c(O)c1 (stereo not drawn) | 50.5 | 0 | 0 | 0 | 0 | 0
COc1ccc(S(=O)(=O)N(C)C[C@@H]2OCCCC[C@H](C)Oc3ccc(NC(=O)Nc4ccc(C(F)(F)F)cc4)cc3C(=O)N([C@H](C)CO)C[C@H]2C)cc1 | 0 | 0 | 0 | 0 | 0 | -
CCOC(=O)c1c(C)[nH]c(C2=NNC(=NC3CC3)SC2)c1C | 0 | 0 | 0 | 0 | 50 | 0
CCCCCc1c(-c2ccc(F)cc2F)ncn1CCc1ccccc1OC | - | - | 0 | - | - | -
C/C(=N\NC(=O)C1COc2ccccc2O1)c1ccccn1 (stereo not drawn) | 51.1 | 0 | 0 | 0 | 0 | 83.3
C=CCC1CCCCC1=C(C#N)c1ccccc1 (stereo not drawn) | 0 | 0 | 0 | 0 | 0 | -
CCCC(=O)NC(c1ccc2c(c1)OCO2)c1cc(Cl)c2cccnc2c1O (stereo not drawn) | 55 | 0 | 0 | 0 | 0 | 0
CCOCCCn1cnc2c3cc(F)ccc3n(C)c2c1=O | 0 | 0 | 0 | 0 | 57 | 0
CCN(CC)CCNC(=O)c1ccc(NC(=O)c2cn(-c3ccccc3)nc2-c2cccs2)cc1 | 106 | 0 | 0 | 0 | 0 | 76
Cc1ccc(O)c(C=Nc2cc(C)ccc2O)c1 | 0 | 0 | 0 | 0 | 0 | 0
C#CCN(C[C@@H]1[C@@H](OC(=O)NCc2ccccc2)[C@@H](OC(=O)NCc2ccccc2)CN(C(=O)OC(C)C)N1C(=O)OC(C)C)S(=O)(=O)c1ccc(C)cc1 | 0 | 0 | 0 | 0 | 0 | -
COc1ccc2cc(C(N)=O)/c(=N\NC(=O)c3ccccc3)oc2c1 | 0 | 0 | 0 | 0 | 46 | 0
COCC(=O)OC1CCn2c1nc1c2C(=O)C(C)=C(NC(C)=O)C1=O (stereo not drawn) | 84.9 | 91.3 | 0 | -68.3 | 87.5 | 85.6
Cc1nnc(NC(=O)c2c(F)cccc2F)s1 | 0 | 0 | 0 | 0 | 53.4 | 0
CCCCN(Cc1ccccc1)c1ncnc2nc[nH]c12 | 0 | 0 | 0 | 0 | 0 | -
Cc1ccc(-c2cc(C(=O)Nc3sc4c(c3C(=O)NCc3ccco3)CCC4)[nH]n2)c(O)c1 | 0 | 0 | 0 | 0 | 0 | 0
COCCC1CCCCN1C(=O)c1cc(COc2ccc(C)nc2)on1 (stereo not drawn) | 0 | 68.7 | 0 | -94.8 | 0 | 0
CC1CN(C(=O)/C=C/c2ccc([N+](=O)[O-])s2)CC(C)O1 (stereo not drawn) | 0 | 0 | 0 | 0 | 0 | 0
C(=C\c1ccco1)/c1ccc2ccccc2n1 | 0 | 0 | 0 | 0 | - | -
CCN(CC)C(=O)C1=C(C)N(CCCOC)C(=O)C(CC(=O)NCc2ccco2)C1 (stereo not drawn) | 0 | 0 | 0 | 0 | 0 | -
Cc1ccccc1Cn1ccc(NC(=O)c2cnn3c(C(F)(F)F)cc(-c4ccco4)nc23)n1 | 51 | 0 | 0 | 0 | 0 | 0
